Common to all, as to conditions: mRNA level, 48 h; actives raise or lower the signal
Read-out in assay [1]: growth arrest and DNA damage 45 (GADD45A), GADD45A (gene 1647)
Briefly: LTEA_HepaRG_GADD45A: Life Technologies and Expression Analysis (LTEA) Assay for growth arrest and DNA damage 45 (GADD45A) using HepaRG (AID 2283458). Put shortly: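 Eight-point concentration-response in HepaRG cells: 48 h chemical exposure, 0.5% DMSO vehicle, top dose 100 uM. Normalized qRT-PCR mRNA readout with bidirectional fitting relative to DMSO.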

Read-out in assay [2]: Forkhead box O3 (FOXO3), FOXO3 (gene 2309)
Briefly: LTEA_HepaRG_FOXO3: Life Technologies and Expression Analysis (LTEA) Assay for Forkhead box O3 (FOXO3) using HepaRG (AID 2283459). Put shortly:
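qRT-PCR readout of FOXO3 transcript, normalized to three housekeeping genes (ACTB, GAPDH, POLR2A); gain or loss fitted against 0.5% DMSO vehicle. HepaRG cells, 48 h chemical exposure, 8-point half-log series, top 100 uM.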

Read-out in assay [3]: ABC Transporter (ABCB1), ABCB1 (gene 5243)
Briefly: LTEA_HepaRG_ABCB1: Life Technologies and Expression Analysis (LTEA) Assay for ABC Transporter (ABCB1) using HepaRG (AID 2283460). Put shortly:
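HepaRG, 48 h exposure, 8-pt half-log series from 100 uM, 0.5% DMSO vehicle, duplicates. Readout: ABCB1 transcript by Fluidigm TaqMan qRT-PCR, housekeeping-normalized; bidirectional curve fit vs DMSO baseline.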

Read-out in assay [4]: growth arrest and DNA damage 45 (GADD45B), GADD45B (gene 4616)
Briefly: LTEA_HepaRG_GADD45B: Life Technologies and Expression Analysis (LTEA) Assay for growth arrest and DNA damage 45 (GADD45B) using HepaRG (AID 2283461). Put shortly:
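HepaRG, ~100,000 cells/well, 48 h plating; serum-free induction medium; cpd 100 uM top, half-log x8, 0.5% DMSO, duplicate, 48 h; lysis in RLT, RNA isolation, qRT-PCR; norm ACTB/GAPDH/POLR2A; bidirectional fit vs DMSO.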

Read-out in assay [5]: ABC Transporter (ABCC3), ABCC3 (gene 8714)
Briefly: LTEA_HepaRG_ABCC3: Life Technologies and Expression Analysis (LTEA) Assay for ABC Transporter (ABCC3) using HepaRG (AID 2283462). Summed up: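 Human HepaRG, 48 h dosing, 8-pt half-log series from 100 uM, 0.5% DMSO vehicle, duplicates. ABCC3 mRNA by TaqMan qRT-PCR, housekeeping-normalized; bidirectional curve fit vs DMSO.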

Read-out in assay [6]: ABC Transporter (ABCB11), ABCB11 (gene 8647)
Briefly: LTEA_HepaRG_ABCB11: Life Technologies and Expression Analysis (LTEA) Assay for ABC Transporter (ABCB11) using HepaRG (AID 2283463). Summed up:
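HepaRG, 48 h exposure, 8-pt half-log CRC top 100 uM, 0.5% DMSO vehicle, duplicates. Readout: TaqMan qRT-PCR of ABCB11 mRNA, housekeeping-normalized (ACTB/GAPDH/POLR2A). Bidirectional fit vs DMSO baseline.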

Read-out in assay [7]: ABC Transporter (ABCC2), ABCC2 (gene 1244)
Briefly: LTEA_HepaRG_ABCC2: Life Technologies and Expression Analysis (LTEA) Assay for ABC Transporter (ABCC2) using HepaRG (AID 2283464). Put shortly:
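HepaRG, 48 h post-plating; serum-free induction medium; cpd 8-pt, 100 uM top, half-log, 0.5% DMSO, duplicate, 48 h. Readout: ABCC2 mRNA by qRT-PCR, norm. ACTB/GAPDH/POLR2A. Bidirectional fit vs DMSO baseline.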

Read-out in assay [8]: ATP-citrate lyase (ACLY), ACLY (gene 47)
Briefly: LTEA_HepaRG_ACLY: Life Technologies and Expression Analysis (LTEA) Assay for ATP-citrate lyase (ACLY) using HepaRG (AID 2283466). Put shortly: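 qRT-PCR readout of ACLY transcript after 48 h chemical treatment of HepaRG cells; expression normalized to three housekeeping genes. Eight-point half-log series, highest 100 uM, 0.5% DMSO vehicle. Gain or loss fitted against DMSO baseline.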

Read-out in assay [9]: Peroxisomal acyl-coenzyme A oxidase 1 (ACOX1) gene, ACOX1 (gene 51)
Briefly: LTEA_HepaRG_ACOX1: Life Technologies and Expression Analysis (LTEA) Assay for Peroxisomal acyl-coenzyme A oxidase 1 (ACOX1) gene using HepaRG (AID 2283467). Put shortly:
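HepaRG, 48 h chemical exposure, 8-pt half-log series from 100 uM top, 0.5% DMSO vehicle, duplicates. Readout: ACOX1 mRNA by Fluidigm qRT-PCR, housekeeping-normalized; bidirectional fit vs DMSO baseline.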

Read-out in assay [10]: Alkaline Phosphatase, Placental (ALPP) gene, ALPP (gene 250)
Description: LTEA_HepaRG_ALPP: Life Technologies and Expression Analysis (LTEA) Assay for Alkaline Phosphatase, Placental (ALPP) gene using HepaRG (AID 2283468).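 For AC50: differentiated human HepaRG liver cells in serum-free induction medium.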 Summed up: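 HepaRG, 48 h plating then 48 h dosing, serum-free induction medium, 0.5% DMSO. 8 conc, half-log, max 100 uM, duplicates. Endpoint: ALPP transcript by qRT-PCR, housekeeping-normalized; gain or loss fitted vs DMSO.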

Read-out in assay [11]: Bcl-2 (BAD) gene, BAD (gene 572)
Briefly: LTEA_HepaRG_BAD: Life Technologies and Expression Analysis (LTEA) Assay for Bcl-2 (BAD) gene using HepaRG (AID 2283469). Put shortly:
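HepaRG, 48 h exposure, 8-pt half-log curve from 100 uM in 0.5% DMSO, duplicates. Readout: TaqMan qRT-PCR for BAD mRNA, housekeeping-normalised (ACTB/GAPDH/POLR2A); gain or loss fitted against DMSO baseline.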

Read-out in assay [12]: Bcl-2 (BAX) gene, BAX (gene 581)
Briefly: LTEA_HepaRG_BAX: Life Technologies and Expression Analysis (LTEA) Assay for Bcl-2 (BAX) gene using HepaRG (AID 2283470). Put shortly:
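Human HepaRG cells treated in duplicate for 48 h across eight concentrations (max 100 uM, 0.5% DMSO); BAX expression measured by qRT-PCR.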

Read-out in assay [13]: adenosine kinase (ADK) gene, ADK (gene 132)
Description: LTEA_HepaRG_ADK: Life Technologies and Expression Analysis (LTEA) Assay for adenosine kinase (ADK) gene using HepaRG (AID 2283471). Put shortly: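 ADK expression quantified by qRT-PCR, normalised to three housekeeping genes, after 48 h exposure of HepaRG cells to eight concentrations (top 100 uM, half-log steps, duplicate, 0.5% DMSO). Up- or down-regulation fitted relative to vehicle.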

Read-out in assay [14]: Alpha-fetoprotein (AFP) gene, AFP (gene 174)
Briefly: LTEA_HepaRG_AFP: Life Technologies and Expression Analysis (LTEA) Assay for Alpha-fetoprotein (AFP) gene using HepaRG (AID 2283472). Summed up: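 Measures AFP mRNA change in HepaRG after 48 h chemical exposure (8 half-log concentrations, highest 100 uM, 0.5% DMSO). Fold change relative to DMSO, fitted in both directions.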

Read-out in assay [15]: BCL2L11 (gene 10018)
Description: LTEA_HepaRG_BCL2L11: Life Technologies and Expression Analysis (LTEA) Assay for Bcl-2 (BCL2L11) gene using HepaRG (AID 2283473). Summed up: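 Read-out is BCL2L11 transcript level by qRT-PCR, normalized to three housekeeping genes and fitted bidirectionally against 0.5% DMSO vehicle. HepaRG cells received chemicals for 48 h in serum-free induction medium, 100 uM down in half-log dilutions.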

Read-out in assay [16]: Apolipoprotein A-V (APOA5) gene, APOA5 (gene 116519)
Description: LTEA_HepaRG_APOA5: Life Technologies and Expression Analysis (LTEA) Assay for Apolipoprotein A-V (APOA5) gene using HepaRG (AID 2283474). Put shortly:
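Readout is APOA5 transcript level by qRT-PCR on Fluidigm dynamic arrays, normalized to three housekeeping genes. HepaRG cultures received chemicals for 48 h at up to 100 uM (half-log steps, 0.5% DMSO), with gain or loss scored relative to DMSO.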

Read-out in assay [17]: Apoptosis regulator Bcl-2 (Homo sapiens) (UniProt P10415)
Briefly: LTEA_HepaRG_BCL2: Life Technologies and Expression Analysis (LTEA) Assay for Bcl-2 gene using HepaRG (AID 2283475). Put shortly:
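Each chemical was tested in duplicate on HepaRG cultures held in serum-free induction medium for 48 h, highest concentration 100 uM with half-log dilutions. Transcript levels came from multiplexed qRT-PCR, normalised to housekeeping genes; activity was scored in either direction relative to DMSO.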

Read-out in assay [18]: Bcl-2 (BID) gene, BID (gene 637)
Description: LTEA_HepaRG_BID: Life Technologies and Expression Analysis (LTEA) Assay for Bcl-2 (BID) gene using HepaRG (AID 2283476). Summed up:
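Assay used HepaRG hepatic cells treated 48 h in serum-free medium with half-log dilutions from 100 uM. Endpoint: BID mRNA, qRT-PCR, normalized to ACTB/GAPDH/POLR2A.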

Read-out in assay [19]: Caspase-3 (Homo sapiens) (UniProt P42574)
Briefly: LTEA_HepaRG_CASP3: Life Technologies and Expression Analysis (LTEA) Assay for cysteine-aspartic acid protease (CASP3) using HepaRG (AID 2283477). Summed up:
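Read-out is CASP3 mRNA level by TaqMan qRT-PCR in human HepaRG cells after 48 h chemical exposure. Eight half-log concentrations topping at 100 uM were tested in 0.5% DMSO; gain or loss was fitted relative to DMSO.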

The source made the active and inactive calls. Rule for the calls: active = hit-call score of the fitted dose curve at least 0.9, where 1 is the maximum; inactive = score below 0.9.

Chain of Apoptosis regulator Bcl-2 (Homo sapiens) (P10415 whole entry, looked up): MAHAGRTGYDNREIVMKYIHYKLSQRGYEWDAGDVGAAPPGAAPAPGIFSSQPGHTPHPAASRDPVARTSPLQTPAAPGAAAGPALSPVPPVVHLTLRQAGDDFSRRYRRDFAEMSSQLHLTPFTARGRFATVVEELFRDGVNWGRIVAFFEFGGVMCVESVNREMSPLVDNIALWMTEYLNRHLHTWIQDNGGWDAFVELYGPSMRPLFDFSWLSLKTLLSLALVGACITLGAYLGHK
Chain of Caspase-3 (Homo sapiens) (P42574 whole entry, looked up): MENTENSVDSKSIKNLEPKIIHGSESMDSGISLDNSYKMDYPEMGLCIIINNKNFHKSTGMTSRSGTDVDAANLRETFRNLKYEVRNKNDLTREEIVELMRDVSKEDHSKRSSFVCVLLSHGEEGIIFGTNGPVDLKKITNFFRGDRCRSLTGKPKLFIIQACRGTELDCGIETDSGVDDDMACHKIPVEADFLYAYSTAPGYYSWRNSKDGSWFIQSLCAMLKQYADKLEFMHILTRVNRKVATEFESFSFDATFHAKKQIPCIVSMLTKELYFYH

In general, AC50 refers to the midpoint of the concentration-response curve, whichever way the signal moves. As to `CC(C)c1nnc2ccc(-c3ocnc3-c3cc(F)ccc3F)cn12`, the molecule was called inactive in [1], in assay [2], in assay [3], in assay [4], in assay [7] and in assay [8]. Moreover, the result in assay [9], in [11], in assay [12], in assay [13], in [15] and in assay [17] was inactive. Also, the call in assay [18] and in [19] was inactive. In addition, the AC50 in assay [5] was 50 µM (active); in assay [6], 81 µM (active); in [10] it was 39.6 µM (active); in assay [14] it was 50 µM (active); in [16] it was 56.3 µM (active).
For the molecule `Cc1nc(-c2ccccn2)ncc1C(=O)Nn1cc(C)c2cc(F)ccc21`, the result in assay [1], in assay [2], in assay [4], in assay [5], in assay [9] and in assay [11] was inactive. Moreover, the molecule was called inactive in assay [12], in assay [13], in [15], in [17] and in assay [18]. Further, the AC50 in [3] is 2.77 µM (active); in assay [6], 50 µM (active); in [7], 12.2 µM (active); in assay [10], 82.3 µM (active); in [14] it was 50 µM (active); in assay [16] it was 80.6 µM (active).
Take `O=C(NO)C1(NS(=O)(=O)c2ccc(Oc3ccc(F)cc3)cc2)CCOCC1`: the call in assay [1], in assay [2], in [3], in [4], in assay [7] and in assay [9] was inactive. Also, the molecule was classed as inactive in assay [11], in assay [12], in [13], in assay [15], in assay [16] and in [17]. Also, in [18], the molecule was classed as inactive. The AC50 in [5] was 80.1 µM (active); in assay [6] it was 82.8 µM (active); in [10], 60.9 µM (active); in assay [14], 70.2 µM (active).
Turning to `CC(C)C(=O)Nc1ccc([N+](=O)[O-])c(C(F)(F)F)c1`, the AC50 is 67.9 µM (active) in assay [1]; 25.3 µM (active) in [6]; 34.3 µM (active) in assay [7]; 72.4 µM (active) in assay [9]; 50 µM (active) in [10]; 50 µM (active) in assay [12]. The concentration at half-maximal activity (AC50) in [14] was 58.5 µM (active); in assay [16], 65.9 µM (active); in [17], 90.3 µM (active). Besides, the outcome in [2], in assay [3], in assay [4], in assay [5], in [11] and in assay [13] was inactive. For the same molecule, the call in [15], in assay [18] and in [19] was inactive.
Regarding `Nc1ccn([C@@H]2O[C@H](CO)[C@@H](O)[C@@H]2O)c(=O)n1`, the molecule was called inactive in assay [1], in assay [2], in [3], in assay [4], in assay [5] and in [6]. Besides, the molecule was classed as inactive in assay [7], in [9], in assay [10], in assay [11], in assay [12] and in assay [13]. The molecule was called inactive in assay [14], in assay [15], in assay [16], in assay [17], in [18] and in [19].
`COc1cc2c(c(OC)c1OC)-c1ccc(OC)c(=O)cc1[C@@H](NC(C)=O)CC2`: the outcome in assay [1], in [2], in [4], in [11], in assay [17] and in assay [18] was inactive. Also, the AC50 was 0.0797 µM (active) in [3]; 0.196 µM (active) in assay [5]; 0.0634 µM (active) in assay [6]; 0.133 µM (active) in assay [7]; 0.0989 µM (active) in assay [9]; 0.221 µM (active) in assay [10]. Also, the AC50 was 0.0559 µM (active) in assay [12]; 0.0644 µM (active) in assay [13]; 0.148 µM (active) in assay [14]; 0.237 µM (active) in [15]; 0.138 µM (active) in [16].

The values above are taken from PubChem BioAssay (EPA / NIEHS).
